Reference: the supplement of paper PMC12819154, “High-throughput peptide-centric local stability assay extends protein–ligand identification to membrane proteins, tissues and bacteria” (Nature Structural & Molecular Biology, 2025)

compound: Nc1ncnc2c1ncn2[C@@H]1O[C@H](COP(=O)(O)OP(=O)(O)OP(=O)(O)O)[C@@H](O)[C@H]1O [adenosine 5'-triphosphate]; assay: log2 fold change of tryptic peptide abundance, ligand vs vehicle (limited proteolysis) (log2 ratio); higher = more trypsin-susceptible (destabilized); settings: ligand concentration: 5 mM; sample: E. coli desalted lysate; replicate design: treated before aliquoting
Description: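 HT-PELSA: desalted E. coli K-12 BW25113 lysate (with 12 mM MgCl2) incubated with 5 mM ATP (pH 7) or water for 30 min at 25 C, then a 4 min trypsin pulse at 22 C. Peptides were quantified by DIA-MS (4 replicates). Value is the peptide log2 fold change (treated/control); negative = stabilized. Scale: negative = ligand-stabilized region.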
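Further: lysate desalted by size exclusion to strip endogenous ATP, peptide intensities built from DIA-NN precursor signals, and peptides missing any value discarded before comparison.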

Row | Target | log2 fold change
1 | UniProt P39274 (peptide sequence: FYINDKQGK, peptide start residue: 10) | 0.423
2 | UniProt P10908 (peptide sequence: VDAGSWYSK, peptide start residue: 79) | -0.858
3 | UniProt P0AF96 (peptide sequence: AHVTAETPK, peptide start residue: 26) | -0.321
4 | UniProt P56580 (peptide sequence: KIVYITAGTRPAIVDK, peptide start residue: 26) | 1.13
5 | UniProt P15081 (peptide sequence: AFDTLCQQGR, peptide start residue: 30) | -0.599
6 | UniProt P75796 (peptide sequence: VHGLLPGKDAAAR, peptide start residue: 430) | 1.01
7 | UniProt P77804 (peptide sequence: LEGYQEDQAKK, peptide start residue: 423) | 0.387
8 | UniProt P76556 (peptide sequence: IAFVGSVGAGK, peptide start residue: 4) | -0.693
9 | UniProt P33570 (peptide sequence: AGKEEAHGAPLGEEEVALAR, peptide start residue: 254) | -0.289
10 | UniProt P43672 (peptide sequence: LMLGQLQADSGR, peptide start residue: 364) | -0.906
11 | UniProt P05707 (peptide sequence: VGSKHNSGYSAAK, peptide start residue: 146) | -3.4
12 | UniProt P77293 (peptide sequence: GILSWVGGK, peptide start residue: 179) | -0.543
13 | UniProt P36683 (peptide sequence: EALGLPHSDVFR, peptide start residue: 359) | 0.334
14 | UniProt P76149 (peptide sequence: AGAAIGAQAGAALKK, peptide start residue: 216) | -1.54
15 | UniProt P04825 (peptide sequence: GLENLSGDLYEK, peptide start residue: 853) | -0.937
16 | UniProt P77258 (peptide sequence: DENGQAIR, peptide start residue: 136) | -0.737
17 | UniProt P00760 (peptide sequence: LKSAASLNSR, peptide start residue: 113) | 0.367
18 | UniProt P15005 (peptide sequence: LAYLLTGEK, peptide start residue: 214) | -1.01
19 | UniProt P37177 (peptide sequence: VANIYDSLHPAMLR, peptide start residue: 636) | 0.572
20 | UniProt P37671 (peptide sequence: SYWESHQHEIQPLTR, peptide start residue: 174) | -0.718
21 | UniProt P00805 (peptide sequence: SVFDTLATAAK, peptide start residue: 274) | 0.366
22 | UniProt P07013 (peptide sequence: LVLSGTVCR, peptide start residue: 5) | -0.606
23 | UniProt P11553 (peptide sequence: AQIHYQYR, peptide start residue: 451) | 0.93
24 | UniProt P11454 (peptide sequence: IELGEIDR, peptide start residue: 867) | -1.19
25 | UniProt P25741 (peptide sequence: LSDVGVDTMK, peptide start residue: 84) | -0.922
26 | UniProt P76027 (peptide sequence: GCPFQPR, peptide start residue: 298) | 1.56
27 | UniProt P39343 (peptide sequence: IKNNDHNHNTVDLGYQIYHGNTL, peptide start residue: 310) | -0.756
28 | UniProt P75919 (peptide sequence: LLSDDPAKGEGK, peptide start residue: 249) | -0.826
